Screening data as filed in PubChem BioAssay.
CHT block – inhibits the human high affinity choline transporter. AID 488975. 0.86% of 310,000 active. CHT-expressing cells, membrane potential dye, choline response; active compounds read low. Q9GZV3. B-score at 10 µM;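 active means B-score over 3 SD under the library average, and starting fluorescence ratio not unusually high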;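 further: choline stimulus applied at its EC90 after an EC20 pre-addition; B-score computed on integrated fluorescence ratio after choline addition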
Target sequence (Q9GZV3 whole entry, looked up): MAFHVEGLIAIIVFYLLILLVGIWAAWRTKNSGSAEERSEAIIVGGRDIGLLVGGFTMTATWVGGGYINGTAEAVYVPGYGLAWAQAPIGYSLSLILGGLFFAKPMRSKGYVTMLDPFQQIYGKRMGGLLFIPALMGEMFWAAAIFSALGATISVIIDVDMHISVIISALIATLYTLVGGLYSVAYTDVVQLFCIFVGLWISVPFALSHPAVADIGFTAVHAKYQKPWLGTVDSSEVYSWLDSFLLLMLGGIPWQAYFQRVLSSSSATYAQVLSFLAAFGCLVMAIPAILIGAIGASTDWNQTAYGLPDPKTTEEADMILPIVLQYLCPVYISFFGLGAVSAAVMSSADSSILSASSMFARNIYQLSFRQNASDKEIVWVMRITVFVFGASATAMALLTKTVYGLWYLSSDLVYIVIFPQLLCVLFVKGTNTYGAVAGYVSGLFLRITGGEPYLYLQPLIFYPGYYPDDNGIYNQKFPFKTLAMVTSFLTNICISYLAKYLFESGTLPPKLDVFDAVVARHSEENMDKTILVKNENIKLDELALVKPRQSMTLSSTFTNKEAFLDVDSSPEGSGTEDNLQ
Bfl-1 A1 inh – inhibitors of the anti-apoptotic protein A1, read as caspase activation; MEF A1-2A-BIM cells, Caspase-Glo 3/7 luminescence, 3 h; percent of clofoctol response, vehicle zero; caspase activation, % (test concentration not listed); 0.066% of 330,000 active; AID 2462;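 active means over half of replicate activation scores above 10%, or exactly half above 10 with the replicate mean above 10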
NALP3 yeast inh – blocks the NALP3 inflammasome reconstituted in yeast | Yeast reconstituted NLRP3/ASC/caspase-1, beta-gal luminescence, 24 h | inhibition, % at 10 µM | 0.39% of 330,000 active;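 active means inhibition of 50% or more; inactive means inhibition below 50%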;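 further: plate controls were induced DMSO wells for no effect and uninduced yeast grown without galactose for full effect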
NALP1 inh – blocks the NALP1 inflammasome reconstituted in yeast. S. cerevisiae NALP1/ASC/caspase-1 growth, X-gal OD620, 72 h. inhibition, % at 10 µM. 0.61% of 280,000 active; in the data active means inhibition mostly above about 24%, no sharp cut-off; inactive means mostly below about 32%
Mot1-301 SUMO – inhibitors of SUMOylation pathway: yeast Mot1-301 growth rescue; S. cerevisiae Mot1-301 growth rescue, ATP luminescence, 38.5C; percent above DMSO median, 100 means doubled; growth rescue, % at 18.8 µM; 1% of 320,000 active;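 active means every valid replicate shows activation above 250% relative to neutral control wells; inactive means the rest, any valid replicate at or below 250%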;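 further: OY570 slx delta 5 strain wells were the positive control but not used for scaling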
CHT PAM – allosteric activators of human choline transporter CHT | Q9GZV3 | B-score at 10 µM | CHT-expressing cells, membrane potential dye, choline EC20; active compounds read high; LV-AA mutant CHT in HEK293 cells | 0.49% of 310,000 active;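 active means initial fluorescence not abnormally high and integrated response B-score, plate-corrected, over 3 SD above library mean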
CHT activ conf – human CHT activation, confirmatory screen; shares compounds with CHT PAM; CHT-expressing cells, membrane potential dye fluorescence (FDSS); % of choline EC20–EC90 response window; HEK293 expressing CHT LV-AA mutant; choline added at its EC20; 91% of 2,500 active; activation, % at 10 µM;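 active means primary screen active, with duplicate mean activation above negative control mean plus 3 SD, cut at about 11% in these data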
HEK293 MP dye – CHT activator counter-screen hit in parental HEK293 cells; ratio readout change at 10 µM, hits read low; 62% of 2,500 active; AID 623908; membrane potential dye fluorescence (FDSS); measured after EC20 choline addition; shares compounds with CHT PAM;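 active means duplicate-averaged ratio beyond 3 SD from buffer wells, up or down, though filed actives are nearly all decreases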
Starred values were filed as active, the others as inactive; i = inactive; . = no result shown; ! = repeats disagree. Only some compounds are listed: those with a hit (about 3% of all), similar ones and a draw of the others.

SMILES	CHT block	Bfl-1 A1 inh	NALP3 yeast inh	NALP1 inh	Mot1-301 SUMO	CHT PAM	CHT activ conf	HEK293 MP dye
COC(=O)c1ccccc1NC(=O)c1cc[n+](C)cc1	i	1	11	.	1	i	60*	-55*
COc1ccccc1CNc1nc2ccccc2n1CCN1CCCCC1	i	-1	-6	14	-4	6.3*	40*	-22*
COc1ccc(NC(=O)NNC(=O)C(C)Oc2ccc3ccccc3c2)cc1 (configuration not stated)	i	1	2	-72	-5	i	.	.
Cc1nc(N=C(N)N)nc2ccccc12	i	1	-14	8	-2	8.1*	67*	-60*
CN1CCN(c2nc3c(c(=O)n(C)c(=O)n3C)n2CCSc2nc3ccccc3s2)CC1	i	1	5	25	-5	7.4*	65*	-46*
COc1ccccc1NC(=O)CNC(c1ccccc1)c1ccccc1	i	0	-4	17	-3	7.5*	44*	i
Cn1cccc/c1=N\c1cccc[n+]1C	i	1	10	8	-4	i	67*	-56*
CCC1=C(OC(=O)N(CC)CC)N2C(=O)OC(=NCC3CC3)[C@]2(Cc2ccccc2)[C@H]2C1=CC[C@H]1C(=O)N(C)C(=O)[C@H]12	i	0	20	.	-31	7.2*	40*	i
CC1CCC(NC(=O)CCCn2sc3ccccc3c2=O)CC1 (configuration not stated)	i	0	11	1	32	8.7*	27*	i
CCN(CC(=O)Nc1ccc(C(=O)Nc2ccc(OC)cc2)cc1)Cc1nc2ccccc2c(=O)[nH]1	i	1	-3	16	-12	i	.	.
O=c1c2ccccc2n(CC(O)CN2CCOCC2)c2ccccc12 (configuration not stated)	i	1	2	18	9	i	11*	i
O=C(c1ccco1)n1c(=S)nc2ccccn21	i	-5	10	15	-5	i	34*	-24*
CCCCCCn1c(CN2CCN(C)CC2)nc2c1c(=O)n(C)c(=O)n2C	i	-1	10	21	-28	9.5*	61*	-46*
CC(=O)n1cc([C@H]2C=C(C(=O)NCc3ccccc3)O[C@@H](OCCCCO)C2)c2ccccc21	i	1	4	-4	30	i	.	.
Cc1cccc(C)c1NC(=O)c1nc(S(=O)(=O)Cc2ccccc2)ncc1Cl	i	.	22	13	.	i	.	.
O=c1c2c([nH]c3ccccc13)CCCC2	i	0	20	1	3	i	.	.
COc1cc(-c2nnc(-c3cccnc3)o2)cc(OC)c1OC	i	0	9	10	19	i	.	.
O=C(CNc1cc(S(=O)(=O)N2CCOCC2)ccc1NCC1CCCO1)Nc1cccc(F)c1 (configuration not stated)	i	0	10	8	52	i	.	.
CCO[C@H]1OC(C(=O)NCc2nc3ccccc3[nH]2)=C[C@@H](C2CC2)[C@@H]1CCCO	i	0	6	-4	106	i	26*	i
Cc1cc(NC(=O)c2cccnc2Cl)ccc1NC(=O)c1cc2ccccc2o1	i	1	10	6	21	i	.	.
COCCN(CC(=O)Nc1cccc(C)c1C)C(=O)c1oc2c(Cl)cccc2c1C	.	-1	6	.	-3	.	.	.
COCCN1CCN(C(=O)C2CCC(=O)N(CCc3cccc(F)c3)C2)CC1 (configuration not stated)	i	0	-11	7	1	i	.	.
Cc1ccc(-c2c[n+](Cc3ccc(Cl)c(Cl)c3)c3n2CCC3)cc1	i	0	4	0	-8	7*	52*	-30*
CCOC(=O)/C(C#N)=C/c1c(N2CCN(CC)CC2)nc2c(C)cccn2c1=O	i	0	-1	13	-3	i	52*	-50*
Cc1cc(N2CCOCC2)c2c(N)c(C)cc(C)c2n1	i	0	7	19	198	12*	58*	-78*
SMILES	CHT block	Bfl-1 A1 inh	NALP3 yeast inh	NALP1 inh	Mot1-301 SUMO	CHT PAM	CHT activ conf	HEK293 MP dye
O=C(c1ccccc1-c1ccccc1)N1CCN(c2ccccn2)CC1	i	1	8	50	3	i	38*	i
O=C(Cc1cccs1)N(Cc1ccco1)C1(C(=O)NC2CCCC2)CCCCC1	i	0	11	4	9	10*	41*	i
CCc1c(-c2ccccc2)nc2sc3c(c2c1N)CCCC3	i	0	10	6	11	i	.	.
CN1CCN(c2nc3ccccc3nc2C(C#N)C(=O)OC2CCCCC2)CC1 (configuration not stated)	i	-1	23	-10	8	8.6*	44*	-48*
COc1ccc(N(C(=O)c2ccncc2)S(=O)(=O)c2ccccc2)cc1	i	0	7	2	38	i	.	.
C[N+](C)(C)CC(=O)N1CCN(c2ccc3ccccc3n2)CC1	i	0	6	16	203	8.7*	79*	-63*
O=C1CCN(Cc2ccc(O)cc2)CCN1CCO	i	0	8	24	217	i	.	.
Cn1c(C(=O)NCCCN2CCCC2=O)cc2c(=O)n(C)c3ccccc3c21	i	-1	4	24	-8	i	27*	-32*
CCN1CCN(c2nc3c(C)cccn3c(=O)c2/C=C(\C#N)C(=O)NCCCOC)CC1	i	0	11	22	17	7.5*	50*	-60*
Cc1cc(C)n(CC(=O)NNC(=O)c2ccc(S(C)(=O)=O)cc2)n1	.	0	2	.	8	.	.	.
O=C(CN(C(=O)CNC(=O)c1ccco1)c1ccc(Cl)c(Cl)c1)NC1CCCCC1	i	0	5	25	256	6.9*	39*	i
Clc1ccc(CN2C3=NCCN3c3ccccc32)cc1Cl	i	0	-2	22	-20	i	23*	i
CC(=O)c1cc(C#N)c(NCCCN(C)C)nc1C	i	1	-10	11	17	i	54*	-32*
Cc1cc(C)cc(C(=O)OCC(=O)N2CCCCCC2)c1	.	.	24	.	.	.	.	.
O=S(=O)(Nc1cc(S(=O)(=O)N2CCOCC2)ccc1NCC1CCCO1)c1ccc(F)cc1 (configuration not stated)	.	-1	7	.	36	.	.	.
CC1=Nc2cccc3cccc(c23)N1	i	1	19	-29	i	i	33*	-39*
O=C(C[C@@H]1C/C=C\CCCC(=O)OC[C@@H](c2ccccc2)NC1=O)NCCO	.	0	14	.	-1	.	.	.
N=c1c(C(=O)NC2CCCC2)cc2c(=O)n3ccccc3nc2n1CCN1CCOCC1	i	1	-1	8	38	i	48*	-38*
